Test results taken from PubChem BioAssay AID1159580 (chemical genetic matrix, 2015).
Where “and” joins values, the source holds several entries; their conditions need not be identical. Identical values can stand only once. The whole screen tested about 5,500 compounds, of which about 2,000 (36%) were called active. Not shown: some 18% with an inconclusive outcome. Cut-off read from the data, not from the text of the source: active = normalized growth mostly below about 0.91 (no sharp cut-off); inconclusive = no clear call, values can overlap the other calls; inactive = mostly above about 0.92. The list shows a part of the results.

Assay: chemical genetic growth profiling, strain panel (AID 1159580);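 note: tested at 20 µM; growth read once vehicle control cultures reached saturation at 30 °C; 1 = growth at the plate median or of vehicle wells; lower values mean less growth of the strain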
Settings: S. cerevisiae deletion strains, growth OD

Measured: normalized growth

CC(C)[N+](C)(CCC(C(N)=O)(c1ccccc1)c1ccccc1)C(C)C
inactive: locus YAL013W, strain DEP1, stronger effect = lower value 1.01 | locus YAL021C, strain ccr4, stronger effect = lower value 0.997 | locus YAL026C, strain drs2, stronger effect = lower value 0.999 | locus YAL030W, strain snc1, stronger effect = lower value 0.993 | locus YBL061C, strain skt5, stronger effect = lower value 0.992 | locus YBR009C, strain hhf1, stronger effect = lower value 0.994 | locus YBR021W, strain FUR4, stronger effect = lower value 1 | locus YBR023C, strain chs3, stronger effect = lower value 0.979 | locus YBR171W, strain sec66, stronger effect = lower value 0.987 | locus YBR229C, strain ROT2, stronger effect = lower value 1.01 | locus YBR231C, strain swc5, stronger effect = lower value 0.991 | locus YBR279W, strain paf1, stronger effect = lower value 0.97 | locus YCL011C, strain gbp2, stronger effect = lower value 0.966 | locus YCL016C, strain dcc1, stronger effect = lower value 0.953 | locus YCL029C, strain bik1, stronger effect = lower value 1 | locus YCL061C, strain MRC1, stronger effect = lower value 0.97 | locus YCL069W, strain vba3, stronger effect = lower value 0.993 | locus YCR088W, strain abp1, stronger effect = lower value 0.986 | locus YDL005C, strain med2, stronger effect = lower value 0.996 | locus YDL035C, strain GPR1, stronger effect = lower value 1.01 | locus YDL040C, strain nat1, stronger effect = lower value 0.996 | locus YDL074C, strain BRE1, stronger effect = lower value 1.01 | locus YDL101C, strain DUN1, stronger effect = lower value 1.01 | locus YDL185W, strain tfp1, stronger effect = lower value 0.996 | locus YDL192W, strain arf1, stronger effect = lower value 1 | locus YDR001C, strain nth1, stronger effect = lower value 0.987 | locus YDR069C, strain doa4, stronger effect = lower value 1 | locus YDR101C, strain arx1, stronger effect = lower value 0.999 | locus YDR137W, strain rgp1, stronger effect = lower value 0.987 | locus YDR150W, strain NUM1, stronger effect = lower value 1.01 | locus YDR159W, strain sac3, stronger effect = lower value 0.997 | locus YDR162C, strain NBP2, stronger effect = lower value 1 | locus YDR195W, strain ref2 1.02 | locus YDR297W, strain sur2, stronger effect = lower value 0.991 | locus YDR318W, strain mcm21, stronger effect = lower value 0.999 | locus YDR334W, strain swr1, stronger effect = lower value 0.981 | locus YDR335W, strain msn5, stronger effect = lower value 0.99 | locus YDR388W, stronger effect = lower value 1 | locus YDR392W, strain spt3, stronger effect = lower value 0.9 | locus YDR502C, strain sam2, stronger effect = lower value 0.986 | locus YEL003W, strain gim4, stronger effect = lower value 1.01 | locus YEL037C, strain rad23, stronger effect = lower value 0.987 | locus YEL061C, strain CIN8 (second series), stronger effect = lower value 0.988 | locus YEL061C, strain CIN8, stronger effect = lower value 0.999 | locus YER015W, strain faa2, stronger effect = lower value 0.995 | locus YER016W, strain bim1, stronger effect = lower value 0.998 | locus YER110C, stronger effect = lower value 1 | locus YER111C, strain swi4, stronger effect = lower value 0.981 | locus YER155C, strain BEM2 (second series), stronger effect = lower value 1 | locus YER155C, strain BEM2, stronger effect = lower value 1.02 | locus YER167W, strain BCK2, stronger effect = lower value 0.999 | locus YFR010W, strain ubp6, stronger effect = lower value 0.986 | locus YGL078C, strain dbp3, stronger effect = lower value 0.996 | locus YGL086W, strain mad1, stronger effect = lower value 1 | locus YGL167C, strain pmr1, stronger effect = lower value 0.989 | locus YGL173C, strain kem1, stronger effect = lower value 0.998 | locus YGL227W, strain vid30, stronger effect = lower value 0.98 | locus YGL240W, strain doc1, stronger effect = lower value 1 | locus YGL248W, strain PDE1, stronger effect = lower value 1 | locus YGL253W, strain hxk2, stronger effect = lower value 0.983 | locus YGR135W, strain pre9, stronger effect = lower value 0.978 | locus YGR252W, strain gcn5, stronger effect = lower value 0.896 | locus YHR013C, strain ard1, stronger effect = lower value 0.961 | locus YHR027C, strain rpn1, stronger effect = lower value 0.997 | locus YHR030C, strain SLT2, stronger effect = lower value 0.998 and 1 | locus YHR079C, strain IRE1 (second series), stronger effect = lower value 0.998 | locus YHR079C, strain IRE1, stronger effect = lower value 0.994 | locus YHR094C, strain hxt1, stronger effect = lower value 0.995 | locus YHR129C, strain ARP1, stronger effect = lower value 1.01 | locus YHR142W, strain chs7, stronger effect = lower value 0.939 | locus YHR200W, strain rpn10, stronger effect = lower value 1 | locus YIL066C, strain RNR3, stronger effect = lower value 1.01 | locus YIL073C, strain SPO22, stronger effect = lower value 0.988 | locus YIL125W, strain kgd1, stronger effect = lower value 0.993 | locus YIR030C, strain dcg1, stronger effect = lower value 1.02 | locus YJL092W, strain hpr5, stronger effect = lower value 0.986 | locus YJL095W, strain BCK1 (second series), stronger effect = lower value 0.988 | locus YJL095W, strain BCK1, stronger effect = lower value 1.01 | locus YJL115W, strain asf1, stronger effect = lower value 0.993 | locus YJL129C, strain trk1, stronger effect = lower value 0.991 | locus YJL134W, strain LCB3, stronger effect = lower value 1.02 | locus YJL154C, strain vps35, stronger effect = lower value 1 | locus YJL164C, strain tpk1, stronger effect = lower value 0.987 | locus YJL166W, strain qcr8, stronger effect = lower value 0.972 | locus YJL168C, strain set2, stronger effect = lower value 0.99 | locus YJL187C, strain SWE1 (second series), stronger effect = lower value 1.01 | locus YJL187C, strain SWE1, stronger effect = lower value 1 | locus YJR043C, strain POL32, stronger effect = lower value 1.01 | locus YJR066W, strain TOR1, stronger effect = lower value 0.943 | locus YKL009W, strain mrt4, stronger effect = lower value 1 | locus YKL068W, stronger effect = lower value 0.998 | locus YKL085W, strain MDH1 (second series), stronger effect = lower value 0.995 | locus YKL085W, strain MDH1, stronger effect = lower value 0.995 | locus YKL160W, strain elf1, stronger effect = lower value 0.961 | locus YKL190W, strain CNB1, stronger effect = lower value 0.98 | locus YKR001C, strain vps1, stronger effect = lower value 0.997 | locus YKR026C, strain gcn3, stronger effect = lower value 0.998 | locus YKR091W, strain srl3, stronger effect = lower value 0.992 | locus YLL001W, strain dnm1, stronger effect = lower value 0.96 | locus YLL026W, stronger effect = lower value 0.99 | locus YLL041C, strain sdh2, stronger effect = lower value 0.995 | locus YLR027C, strain aat2, stronger effect = lower value 0.994 | locus YLR039C, strain RIC1, stronger effect = lower value 1.07 | locus YLR058C, strain SHM2, stronger effect = lower value 1.01 | locus YLR102C, strain apc9, stronger effect = lower value 0.999 | locus YLR113W, strain HOG1, stronger effect = lower value 1.04 | locus YLR221C, strain rsa3, stronger effect = lower value 0.972 | locus YLR258W, strain gsy2, stronger effect = lower value 0.98 | locus YLR262C, strain YPT6 (second series), stronger effect = lower value 1 | locus YLR262C, strain YPT6, stronger effect = lower value 1.03 | locus YLR268W, strain sec22, stronger effect = lower value 0.987 | locus YLR320W, strain mms22, stronger effect = lower value 0.971 | locus YLR330W, strain CHS5, stronger effect = lower value 1.01 | locus YLR342W, strain FKS1 (second series), stronger effect = lower value 1.02 | locus YLR342W, strain FKS1, stronger effect = lower value 0.994 | locus YLR357W, strain rsc2, stronger effect = lower value 0.971 | locus YLR370C, strain arc18, stronger effect = lower value 0.975 | locus YLR371W, strain rom2, stronger effect = lower value 0.981 | locus YLR384C, strain iki3, stronger effect = lower value 0.991 | locus YLR418C, strain cdc73, stronger effect = lower value 0.923 | locus YML016C, strain PPZ1, stronger effect = lower value 1.01 | locus YML032C, strain rad52, stronger effect = lower value 0.993 | locus YML120C, strain ndi1, stronger effect = lower value 0.946 | locus YML124C, strain tub3, stronger effect = lower value 0.993 | locus YMR058W, strain fet3, stronger effect = lower value 0.998 | locus YMR078C, strain ctf18, stronger effect = lower value 1 | locus YMR125W, strain sto1, stronger effect = lower value 0.978 | locus YMR129W, stronger effect = lower value 0.996 | locus YMR205C, strain PFK2, stronger effect = lower value 0.974 | locus YMR223W, strain ubp8, stronger effect = lower value 0.987 | locus YMR231W, strain pep5, stronger effect = lower value 1 | locus YMR307W, strain GAS1, stronger effect = lower value 0.9 | locus YNL067W, strain RPL9B, stronger effect = lower value 0.997 | locus YNL071W, strain lat1, stronger effect = lower value 0.983 | locus YNL128W, strain TEP1, stronger effect = lower value 1.01 | locus YNL153C, strain GIM3, stronger effect = lower value 1.01 | locus YNL183C, strain NPR1, stronger effect = lower value 0.964 | locus YNL209W, strain ssb2, stronger effect = lower value 0.986 | locus YNL233W, strain BNI4, stronger effect = lower value 1.01 | locus YNL248C, strain rpa49, stronger effect = lower value 0.992 | locus YNL250W, strain rad50, stronger effect = lower value 0.987 | locus YNL271C, strain bni1, stronger effect = lower value 1 | locus YNL298W, strain CLA4, stronger effect = lower value 1 | locus YNL307C, strain MCK1, stronger effect = lower value 0.988 | locus YNL322C, strain KRE1 (second series), stronger effect = lower value 0.966 | locus YNR049C, strain mso1, stronger effect = lower value 0.995 | locus YNR052C, strain pop2, stronger effect = lower value 0.995 | locus YOL012C, strain htz1 0.833 | locus YOL147C, strain pex11, stronger effect = lower value 1 | locus YOR001W, strain rrp6, stronger effect = lower value 1.03 | locus YOR061W, strain CKA2, stronger effect = lower value 1.01 | locus YOR069W, strain VPS5, stronger effect = lower value 1.01 | locus YOR070C, strain gyp1, stronger effect = lower value 1 | locus YOR080W, strain dia2, stronger effect = lower value 1 | locus YOR083W, strain WHI5, stronger effect = lower value 0.963 | locus YOR106W, strain vam3, stronger effect = lower value 0.976 | locus YOR136W, strain idh2, stronger effect = lower value 0.985 | locus YOR144C, strain elg1, stronger effect = lower value 1 | locus YOR184W, strain ser1, stronger effect = lower value 0.979 | locus YOR231W, strain MKK1, stronger effect = lower value 0.972 | locus YOR265W, strain rbl2, stronger effect = lower value 0.994 | locus YOR270C, strain vph1, stronger effect = lower value 0.984 | locus YOR290C, strain snf2, stronger effect = lower value 0.923 | locus YOR316C, strain cot1, stronger effect = lower value 1.01 | locus YPL051W, strain arl3, stronger effect = lower value 0.998 | locus YPL055C, strain LGE1, stronger effect = lower value 0.991 | locus YPL078C, strain atp4, stronger effect = lower value 0.974 | locus YPL106C, strain sse1, stronger effect = lower value 0.961 | locus YPL240C, strain hsp82, stronger effect = lower value 1 | locus YPL256C, strain CLN2, stronger effect = lower value 1 | locus YPR119W, strain clb2, stronger effect = lower value 0.991 | locus YPR141C, strain kar3, stronger effect = lower value 0.993 | locus YPR163C, strain tif3, stronger effect = lower value 0.998 | locus YPR167C, strain met16, stronger effect = lower value 0.979 | strain wtn01, stronger effect = lower value 0.98
